High-throughput results deposited in PubChem by National Center for Advancing Translational Sciences (NCATS).
FUS yeast rescue: rescues growth of FUS-expressing yeast. S. cerevisiae FUS-expressing, growth rescue, OD600, 24 h. Potency, µM (top dose mostly 76.6 µM), hits mostly activators. actives 0.24% (n = 390,000). AID 1347120;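 further: plate controls were DMSO vehicle for no effect and reference control for full effect; nearly all actives have a fitted effect of over 55% in size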
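Restored growth of FUS-toxic S. cerevisiae, read as 600 nm absorbance after 24 h at 30C in galactose medium (starting OD 0.005). Controls CP55940 and DMSO.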
TDP43 rescue: TDP-43 toxicity inhibition in yeast. actives 1.8% (n = 410,000). Potency, µM (series often up to 46.1 µM), without a hit: at the highest dose growth rescue (activation), most hits filed as activators. TDP-43 expressing yeast growth rescue, BacTiter-Glo, 24 h. AID 652104; further: % of control where 0% means no effect; nearly all actives have a fitted effect of over 50% in size
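In this qHTS, compounds that restore growth of yeast expressing TDP-43 appear as activators. Cells (OD600=0.02, galactose medium, raffinose-pregrown) are incubated with compound 24 hr at 30 deg C and growth is quantified by BacTiter-Glo.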
Mito fusion yeast: blocks mitochondrial division or promotes mitochondrial fusion; S. cerevisiae fusion-defective mutant growth rescue, CellTiterGlo 48 h; Potency, µM (series often up to 46.1 µM), for inactives: at the top dose growth rescue (activation), usual class: activators; actives 0.23% (n = 320,000); AID 485298; further: % of control where 0% means no effect; nearly all actives have a fitted effect of over 45% in size
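Yeast fusion mutant, YPEG (non-fermentable carbon), compound, 48 h at 37C non-permissive; CellTiterGlo added, 10 min RT, luminescence read. Rescued growth = division inhibition.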
aSyn yeast inh: inhibitors of alpha-synuclein toxicity in yeast. Potency, µM (top dose mostly 46.1 µM), for the others: at the highest dose growth rescue (activation), most hits filed as activators. actives 0.14% (n = 370,000). AID 652106. Yeast expressing alpha-synuclein, growth rescue, BacTiter-Glo, 24 h; further: % of control where 0% means no effect; nearly all actives have a fitted effect of over 65% in size
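Screening used galactose-induced yeast with toxic alpha-synuclein levels, exposed to compound for 24 hr at 30 deg C. Cell growth, read with BacTiter-Glo luminescence, gave the measured signal.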
Abeta yeast res: compounds reversing amyloid beta toxicity in yeast. Potency, µM (top dose mostly 46.1 µM), actives largely listed as activators. yeast expressing A-beta42, growth rescue, OD600, 48 h; response scale: 0% DMSO, 100% iron-clioquinol control. actives 0.063% (n = 410,000). AID 1347071; further: nearly all actives have a fitted effect of over 55% in size
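Yeast growth medium received pinned compounds, then yeast cells expressing toxic A-beta were added; plates incubated at 30 C for 48 hr. Growth read as absorbance at 600 nm, normalized to DMSO and equimolar FeCl3 plus clioquinol controls.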
An asterisk follows results filed as active; i = inactive; ? = inconclusive; · = no result given; ! = not active in a repeat. Shown are actives, neighbours in structure and some others; about 2.2% of the full set was active somewhere. The call rests on the fitted dose curve; in most records, active means well fitted curve in the direction sought with a large enough effect; inconclusive means small, poorly fitted or top-dose-only effect, or another doubt; inactive means no such curve, though single readings can be large; an effect the other way counts as inactive or inconclusive. Potency means the concentration at half of the fitted maximal effect.

SMILES	FUS yeast rescue	TDP43 rescue	Mito fusion yeast	aSyn yeast inh	Abeta yeast res
Cc1ccc(-n2nc3c(c2NC(=O)c2ccc(F)c(F)c2)CS(=O)(=O)C3)cc1	·	-4%	-2%	-6%	i
CC[C@@H](CCC(=O)N(c1ccccc1)c1ccccc1)c1ccc(C)cc1	i	·	·	·	·
O=[N+]([O-])c1nn(-c2ccc3c(c2)OCCO3)n(O)c1=NCCCO	i	1%	6%	0%	i
CC(C)(C)c1csc(NNC(=O)c2ccc(Cl)cc2)n1	?	-18%	-5%	18µM*	i
COc1ccc(F)cc1C1=CC(=O)C[C@H](c2ccc3c(c2)OCO3)C1	i	22µM*	24%	1%	i
Cc1ccc(C(=O)/C=C/c2ccc3c(c2)OCO3)o1	i	26%	-6%	-1%	i
Clc1ccccc1CSc1nnc(-c2ccncc2)o1	i	10µM*	-2%	7%	i
Cn1c(NC(=O)c2ccccc2)nc(Cc2ccccc2)c1-c1ccccc1	i	·	·	·	·
CCCC(=O)NCCc1c2n(c3ccc(OC)cc13)CCCc1ccccc1-2	·	·	18µM*	-4%	·
S=C(NCc1ccco1)N1CCN(c2cccc(Cl)c2)CC1	i	23%	-12%	1%	13µM*
O=C(Nc1ncc2c(n1)-c1ccccc1CC2)c1cccs1	i	?	1%	-12%	i
Nc1cc(N)[nH]c(=S)n1	·	·	·	-2%	·
C/C(=N\NC(=O)CSc1nnc(-c2ccccc2)n1-c1ccc(C)cc1)c1ccc(-c2ccccc2)cc1	i	·	·	·	·
CC(C)(C)NC(=O)C(c1ccc(C(F)(F)F)cc1)n1c(=O)c(-c2cc3ccccc3[nH]2)nc2ccccc21 (stereo not given)	i	?	·	7.1µM*	?
Cc1cc(-n2c(C)cc(C(=O)CN3C(=O)C(=O)N(C)C3=O)c2C)no1	i	19%	·	-7%	i
OCCCc1cn(-c2ccccc2)c2ccccc12	i	13µM*	17%	24%	i
CCOC(=S)SCC(=O)Nc1nccs1	i	22µM*	2%	-8%	i
CN(CCc1ccccn1)C(=O)Cn1nc(-c2ccccc2)ccc1=O	i	·	·	·	·
Cc1onc(-c2ccccc2)c1-c1ccnc(N)n1	i	10%	-23%	?	i
Clc1cccc(Cc2c(-c3cccc(Br)c3)nc3ccc(Br)cn23)c1	i	20µM*	·	-8%	i
CC(O)(c1ccc(F)c(F)c1)c1nc(-c2cnc3ccccc3c2)cs1 (stereo not given)	?	?	·	-24%	i
CCOC(=O)Cc1c(-c2cccc(Br)c2)nc2c3ccccc3ccn12	i	22µM*	·	8%	i
CN(NC(=O)c1ccc(Cl)cc1)c1ncc(C(F)(F)F)cc1Cl	i	3%	-2%	-2%	i
C#CCNC(=O)C[C@H]1C[C@@]2(C(=O)OC)C(=C[C@H](C(C)(C)C)O[C@@H]2C)N(Cc2ccco2)C1=O	i	·	·	·	·
Cc1ccc(NC(=O)c2ccccc2F)cc1S(=O)(=O)N1CCCCCC1	i	20µM*	10%	5%	i
SMILES	FUS yeast rescue	TDP43 rescue	Mito fusion yeast	aSyn yeast inh	Abeta yeast res
O=C1c2ccccc2-c2nc3ccccc3nc21	i	?	7%	8%	i
CCOc1cc(C(=O)N2CCC(CC3CC(c4ccccc4)=NO3)(C(=O)NCc3ccc(OC)cc3)CC2)cc(OCC)c1OCC (stereo not given)	18µM*	2%	·	0%	i
Cc1ccc(C)c(S(=O)(=O)N2C(=S)NC(=O)C2CC(C)C)c1 (stereo not given)	i	25µM*	12%	?	i
COC(=O)[C@H]1C[C@@]2(N3CCCCC3)c3ccccc3N(C(=O)OC(C)(C)C)[C@H]2N1C(=O)OC(C)(C)C	i	·	·	·	·
COc1ccc(-c2nn3c(-c4cc(-c5ccccc5)n[nH]4)nnc3s2)cc1	·	·	·	2%	·
CCOC(=S)SCC(=O)Nc1nc(C)c(C)s1	i	22µM*	-4%	-1%	?
Cc1ccc(S(=O)(=O)N2CCN(C(=O)COC(=O)COc3cccc(C(F)(F)F)c3)CC2)c(C)c1	i	18%	·	3%	i
S=C(NCCc1cccc(Cl)c1)NC1CCCCC1	i	4%	0%	2%	7.1µM*
COc1ccc(NC(=O)CN(C)C(=O)c2cc3c(s2)CCC3)cc1	i	8%	-2%	1%	i
Cc1ccc2nc(-c3ccc(NS(=O)(=O)c4ccccc4)cc3)sc2c1	i	11%	1%	7%	i
CCCOc1ccc(CNC(=S)Nc2ccccc2)cc1Cl	i	?	-50%	-8%	11µM*
COc1ccc(NC(=O)c2cnn(-c3ccc(F)cc3F)c2C2CCN(C(=O)OC(C)(C)C)CC2)cc1Cl	13µM*	16%	·	·	i
O=S1(=O)C=CCN1Cc1cn(Cc2ccccc2)nn1	i	·	·	·	·
O=C(Nc1cc(C(F)(F)F)ccc1-n1cncn1)c1ccc([N+](=O)[O-])o1	i	14µM*	25%	-8%	i
C[C@H]1[C@H](NC(=O)c2cccc(Cl)c2)CC[C@@]23CCCN2C(=O)CCC[C@@H]13	i	·	·	·	·
Cc1ccc(/C=C/C(=O)c2ccccc2O)cc1	i	7%	-1%	0%	i
CCOC(=O)N1CCN(C(=O)C[C@H]2C(=O)N(CCCOC)C3=CCCC[C@@]32C(=O)OCC)CC1	i	·	·	·	·
C=CCN1[C@H](CC(C)C)COc2cc(N3CCSCC3)ccc2S1(=O)=O	i	·	·	·	·
CCOC(=O)c1c(NC(=O)c2ccccc2Cl)sc2c1CCc1ccccc1-2	i	-32%	11µM*	-24%	i
CN1CCc2nc3sc(C(=O)Nc4c(F)cccc4F)c(N)c3cc2C1	i	-31%	·	·	i
COc1cccc(C(C)(O)c2nc(-c3csc4ccccc34)cs2)c1 (stereo not given)	i	35µM*	·	-1%	i
CCOC(=O)c1ccc(S(=O)(=O)NCC(c2ccc(N(C)C)cc2)c2c[nH]c3ccccc23)cc1 (stereo not given)	?	3.2µM*	12%	-2%	i
O=C(Nc1ccccc1)OCC1COC(c2ccccc2)(c2ccccc2)O1 (stereo not given)	·	20µM*	·	11%	i
CCOC(=O)c1c(CN2CCOCC2)n(-c2ccccc2)c2cc(Br)c(O)cc12	i	-13%	-22%	·	i
